# Test results reported in PubChem BioAssay AID1159580 (chemical genetic matrix, 2015).
# Where “and” joins values, the source holds several entries; their conditions need not be identical. Identical values can stand only once. Hit rate of the full screen: of about 5,500 compounds, about 2,000 (36%) were called active. Another 18% or so got no clear call; they are omitted. Cut-off read from the data, not from the text of the source: active = normalized growth mostly below about 0.91 (no sharp cut-off); inconclusive = no clear call, values can overlap the other calls; inactive = mostly above about 0.92. The list shows a part of the results.
# Assay: chemical genetic growth profiling, strain panel (AID 1159580);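 note: tested at 20 µM; growth read once vehicle control cultures reached saturation at 30 °C; 1 = growth at the plate median or of vehicle wells; lower values mean less growth of the strain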
# Settings: S. cerevisiae deletion strains, growth OD
smiles,measurement,setting,value
CC(=O)Oc1cc(-c2coc3cc(OC(C)=O)c(OC(C)=O)c(OC(C)=O)c3c2=O)cc(OC(C)=O)c1OC(C)=O,normalized growth,"locus YAL013W, strain DEP1, stronger effect = lower value",0.67 (active)
same,normalized growth,"locus YAL021C, strain ccr4, stronger effect = lower value",0.81 (active)
same,normalized growth,"locus YAL026C, strain drs2, stronger effect = lower value",0.836 (active)
same,normalized growth,"locus YAL030W, strain snc1, stronger effect = lower value",0.969 (inactive)
same,normalized growth,"locus YBL061C, strain skt5, stronger effect = lower value",0.919 (active)
same,normalized growth,"locus YBR009C, strain hhf1, stronger effect = lower value",0.934 (inactive)
same,normalized growth,"locus YBR021W, strain FUR4, stronger effect = lower value",0.854 (inactive)
same,normalized growth,"locus YBR023C, strain chs3, stronger effect = lower value",0.841 (active)
same,normalized growth,"locus YBR171W, strain sec66, stronger effect = lower value",0.936 (inactive)
same,normalized growth,"locus YBR229C, strain ROT2, stronger effect = lower value",0.89 (active)
same,normalized growth,"locus YBR231C, strain swc5, stronger effect = lower value",0.772 (active)
same,normalized growth,"locus YBR279W, strain paf1, stronger effect = lower value",0.937 (inactive)
same,normalized growth,"locus YCL011C, strain gbp2, stronger effect = lower value",0.93 (inactive)
same,normalized growth,"locus YCL016C, strain dcc1, stronger effect = lower value",0.948 (inactive)
same,normalized growth,"locus YCL029C, strain bik1, stronger effect = lower value",0.674 (active)
same,normalized growth,"locus YCL069W, strain vba3, stronger effect = lower value",0.96 (inactive)
same,normalized growth,"locus YCR088W, strain abp1, stronger effect = lower value",0.977 (inactive)
same,normalized growth,"locus YDL005C, strain med2, stronger effect = lower value",0.985 (inactive)
same,normalized growth,"locus YDL035C, strain GPR1, stronger effect = lower value",0.83 (active)
same,normalized growth,"locus YDL040C, strain nat1, stronger effect = lower value",0.987 (inactive)
same,normalized growth,"locus YDL074C, strain BRE1, stronger effect = lower value",0.643 (active)
same,normalized growth,"locus YDL101C, strain DUN1, stronger effect = lower value",0.438 (active)
same,normalized growth,"locus YDL185W, strain tfp1, stronger effect = lower value",0.978 (inactive)
same,normalized growth,"locus YDL192W, strain arf1, stronger effect = lower value",0.899 (active)
same,normalized growth,"locus YDR001C, strain nth1, stronger effect = lower value",0.977 (inactive)
same,normalized growth,"locus YDR069C, strain doa4, stronger effect = lower value",0.752 (active)
same,normalized growth,"locus YDR101C, strain arx1, stronger effect = lower value",0.827 (active)
same,normalized growth,"locus YDR137W, strain rgp1, stronger effect = lower value",0.795 (active)
same,normalized growth,"locus YDR159W, strain sac3, stronger effect = lower value",0.863 (inactive)
same,normalized growth,"locus YDR162C, strain NBP2, stronger effect = lower value",0.717 (active)
same,normalized growth,"locus YDR195W, strain ref2",0.947 (inactive)
same,normalized growth,"locus YDR297W, strain sur2, stronger effect = lower value",0.914 (active)
same,normalized growth,"locus YDR318W, strain mcm21, stronger effect = lower value",0.967 (inactive)
same,normalized growth,"locus YDR334W, strain swr1, stronger effect = lower value",0.834 (active)
same,normalized growth,"locus YDR335W, strain msn5, stronger effect = lower value",0.851 (active)
same,normalized growth,"locus YDR388W, stronger effect = lower value",0.978 (inactive)
same,normalized growth,"locus YDR392W, strain spt3, stronger effect = lower value",0.938 (inactive)
same,normalized growth,"locus YDR502C, strain sam2, stronger effect = lower value",0.898 (active)
same,normalized growth,"locus YEL003W, strain gim4, stronger effect = lower value",0.877 (active)
same,normalized growth,"locus YEL037C, strain rad23, stronger effect = lower value",0.88 (active)
same,normalized growth,"locus YEL061C, strain CIN8 (second series), stronger effect = lower value",0.946 (inactive)
same,normalized growth,"locus YER015W, strain faa2, stronger effect = lower value",0.894 (active)
same,normalized growth,"locus YER016W, strain bim1, stronger effect = lower value",0.972 (inactive)
same,normalized growth,"locus YER110C, stronger effect = lower value",1.05 (inactive)
same,normalized growth,"locus YER111C, strain swi4, stronger effect = lower value",0.469 (active)
same,normalized growth,"locus YER155C, strain BEM2 (second series), stronger effect = lower value",0.906 (inactive)
same,normalized growth,"locus YER155C, strain BEM2, stronger effect = lower value",0.913 (active)
same,normalized growth,"locus YER167W, strain BCK2, stronger effect = lower value",0.949 (inactive)
same,normalized growth,"locus YFR010W, strain ubp6, stronger effect = lower value",0.881 (active)
same,normalized growth,"locus YGL078C, strain dbp3, stronger effect = lower value",1.01 (inactive)
same,normalized growth,"locus YGL086W, strain mad1, stronger effect = lower value",0.887 (active)
same,normalized growth,"locus YGL167C, strain pmr1, stronger effect = lower value",0.956 (inactive)
same,normalized growth,"locus YGL173C, strain kem1, stronger effect = lower value",0.85 (active)
same,normalized growth,"locus YGL227W, strain vid30, stronger effect = lower value",0.996 (inactive)
same,normalized growth,"locus YGL240W, strain doc1, stronger effect = lower value",0.975 (inactive)
same,normalized growth,"locus YGL248W, strain PDE1, stronger effect = lower value",0.845 (active)
same,normalized growth,"locus YGL253W, strain hxk2, stronger effect = lower value",0.862 (active)
same,normalized growth,"locus YGR135W, strain pre9, stronger effect = lower value",0.871 (active)
same,normalized growth,"locus YGR229C, strain SMI1, stronger effect = lower value",0.302 (active)
same,normalized growth,"locus YGR252W, strain gcn5, stronger effect = lower value",0.873 (inactive)
same,normalized growth,"locus YHR013C, strain ard1, stronger effect = lower value",0.877 (inactive)
same,normalized growth,"locus YHR027C, strain rpn1, stronger effect = lower value",0.885 (active)
same,normalized growth,"locus YHR030C, strain SLT2, stronger effect = lower value",1.05 (inactive)
same,normalized growth,"locus YHR079C, strain IRE1 (second series), stronger effect = lower value",0.794 (active)
same,normalized growth,"locus YHR079C, strain IRE1, stronger effect = lower value",1.07 (inactive)
same,normalized growth,"locus YHR094C, strain hxt1, stronger effect = lower value",1.03 (inactive)
same,normalized growth,"locus YHR129C, strain ARP1, stronger effect = lower value",0.844 (active)
same,normalized growth,"locus YHR142W, strain chs7, stronger effect = lower value",0.82 (active)
same,normalized growth,"locus YHR200W, strain rpn10, stronger effect = lower value",0.914 (active)
same,normalized growth,"locus YIL066C, strain RNR3, stronger effect = lower value",0.834 (active)
same,normalized growth,"locus YIL073C, strain SPO22, stronger effect = lower value",0.602 (active)
same,normalized growth,"locus YIL125W, strain kgd1, stronger effect = lower value",1.03 (inactive)
same,normalized growth,"locus YIR030C, strain dcg1, stronger effect = lower value",0.974 (inactive)
same,normalized growth,"locus YJL092W, strain hpr5, stronger effect = lower value",0.964 (inactive)
same,normalized growth,"locus YJL095W, strain BCK1 (second series), stronger effect = lower value",0.945 (inactive)
same,normalized growth,"locus YJL095W, strain BCK1, stronger effect = lower value",0.179 (active) and 1.03 (inactive)
same,normalized growth,"locus YJL115W, strain asf1, stronger effect = lower value",0.978 (inactive)
same,normalized growth,"locus YJL129C, strain trk1, stronger effect = lower value",0.942 (inactive)
same,normalized growth,"locus YJL134W, strain LCB3, stronger effect = lower value",0.936 (inactive)
same,normalized growth,"locus YJL154C, strain vps35, stronger effect = lower value",0.978 (inactive)
same,normalized growth,"locus YJL164C, strain tpk1, stronger effect = lower value",0.893 (active)
same,normalized growth,"locus YJL166W, strain qcr8, stronger effect = lower value",0.906 (inactive)
same,normalized growth,"locus YJL168C, strain set2, stronger effect = lower value",1.01 (inactive)
same,normalized growth,"locus YJL187C, strain SWE1 (second series), stronger effect = lower value",0.273 (active)
same,normalized growth,"locus YJL187C, strain SWE1, stronger effect = lower value",0.945 (inactive)
same,normalized growth,"locus YJR066W, strain TOR1, stronger effect = lower value",0.971 (inactive)
